The sample as a whole holds a higher share of hits than the screen did.
RMI FANCM FP = inhibitors of human RMI core complex binding to FANCM MM2; Fluorescence polarization, RMI core complex with F-MM2 peptide; hits give low values; actives 0.58% (n = 70,000); FP signal (polarization) at 33 µM; in the data active means FP signal below about 40
* hit, by the source's call; ! = not active in a repeat.

SMILES	RMI FANCM FP
Cn1c(=O)c([N+](=O)[O-])c(N2CCN(c3ccc(F)cc3)CC2)c2ccccc21	58
Cc1ccc(-c2nc3c(c(SCC(=O)Nc4cccc(C(=O)O)c4)n2)Cc2ccccc2O3)cc1	53
CCCOc1ccc(Br)cc1C1C(C(N)=O)=C(C)Nc2ncnn21 (stereo not drawn)	68
O=C(NC(=S)N1CCN(c2ccc(F)cc2)CC1)c1ccccc1	59
Cc1cc[n+](-c2[nH]c(=O)sc2/C=N\NC(=O)c2ccccc2[O-])cc1	1*
COc1ccc(S(=O)(=O)NCc2ccco2)cc1C(=O)O	1*
O=C(Nc1nc(-c2ccccn2)cs1)c1ccc2ncsc2c1	84
O=C(CC1S/C(=N\N=C2CCCCC2)NC1=O)Nc1ccc([N+](=O)[O-])cc1 (stereo not drawn)	60
CCn1cc(NC(=O)NCCCN2CCCC2=O)c2ccccc21	55
Cc1ccc(-n2ncc3c(=O)[nH]c(-n4nc(C)cc4NC(=O)c4ccc(Cl)cc4Cl)nc32)cc1	65
O=C1/C(=C\c2ccco2)SC(=S)N1CCS(=O)(=O)O	65
COc1ccc(Nc2nc3ccccc3nc2NS(=O)(=O)c2ccc(NC(C)=O)cc2)cc1	7*!
CC(=O)C1C(=O)c2cccc([N+](=O)[O-])c2C1=O (stereo not drawn)	53
O=C(Cc1csc(SCc2ccc(Br)cc2)n1)NCc1ccccn1	27*
Cn1ncc(C(=O)O)c1NNC(=O)CC(C)(C)CC(=O)O	53
Clc1cc2c(c3ncccc13)OCN(CCC1=CCCCC1)C2	59
O=C1c2cccc(O)c2C(=O)c2c(O)cccc21	27*
COc1ccc(-c2cc(-c3ccccc3)nc(SCC(=O)NCC3CCCO3)c2C#N)cc1 (stereo not drawn)	94
O=C(Nc1nnc(-c2ccncc2)o1)c1ccno1	65
COc1cc2cc3c4cc(OC)c(OC)cc4cc[n+]3c(C)c2cc1OC	12*!
Cc1cc(C(=O)Nc2nccs2)no1	55
COCCN1CCC(CNS(=O)(=O)CCc2ccccc2)CC1	73
COc1ccc(-c2c(C#N)c(SCC(=O)c3ccc4c(c3)OCCO4)nc3c2C(=O)CC(C)(C)C3)cc1	164
Nc1nc(SCC(=O)NCC2CCCO2)[nH]c(=O)c1NC(=O)c1ccc(Cl)cc1 (stereo not drawn)	69
O=S(=O)(NCC1CCN(Cc2ccccc2)CC1)c1ccc(Cl)cc1	81
SMILES	RMI FANCM FP
CCC(=O)N1CCc2ccc(NC(=O)c3cccc(OC)c3OC)cc2C1	67
CCOC(=O)/C=C/C(=O)Nc1sc(C)c(C)c1C(N)=O	52
COc1ccc(Oc2ccc([N+](=O)[O-])c3nonc23)cc1	4*
CC(=O)N1CCc2c(sc(NC(=O)CSc3ccc(Cl)cc3)c2C(N)=O)C1	-4*
COc1ccc(CC(=O)Nc2sc3c(c2-c2nc4ccccc4s2)CCN(C(C)C)C3)cc1	55
CCC(C)NC(=O)Cn1cccc(-c2nc(-c3ccc(Cl)cc3)no2)c1=O (stereo not drawn)	112
CCCN1CCCc2cc(CCNS(=O)(=O)c3ccc(Br)cc3)ccc21	139
Nc1ccc(O)c(C(=O)O)c1	55
COc1ccc(-c2csc3c(=O)[nH]cnc23)cc1	65
O=C(O)CC1SC(=Nc2ccc(O)cc2)NC1=O (stereo not drawn)	62
CCc1cccc(C)c1NC(=O)CSc1nc2c(-c3ccc(C)cc3)csc2c(=O)n1C	111
CCOC(=O)[C@H](CCc1ccccc1)N[C@H]1CCc2ccccc2N(CC(=O)O)C1=O	57
Cc1nc2ccc(NS(=O)(=O)c3ccc(F)cc3)cc2c(=O)n1-c1ccc(Cl)cc1	63
O=S(=O)(NCc1nnnn1C1CCCCC1)c1cccc(F)c1	54
Cc1ccnc(NC(c2ccco2)c2c(C)[nH]c3ccccc23)c1 (stereo not drawn)	88
CC(=O)N1CCc2cc(S(=O)(=O)N=S(C)(=O)c3ccc(C)cc3)ccc21 (stereo not drawn)	53
O=C1NC(=Nc2ccccc2)SC1Cc1cccc([N+](=O)[O-])c1 (stereo not drawn)	-6*
O=C(CSc1nc2ccccc2o1)N1CCOCC1	72
CC1=NN(c2ccccc2)C(=O)/C1=C\c1cc(C)n(-c2ccccc2)c1C	83
CCN1CCc2c(sc(NC(=O)CS(=O)(=O)c3ccc(F)cc3)c2C(N)=O)C1	13*
O=C1c2ccccc2C(=O)c2c(Sc3cccc4c3C(=O)c3ccccc3C4=O)cccc21	60
CCOc1ccc(NC(=O)Cn2nc(-c3ccccc3)c3sc(N4CCCC4)nc3c2=O)cc1	112
N#CCCSc1ccccc1NC(=O)/C=C/C(=O)O	64
COc1ccc(CCNC(=O)Cn2cnc(-c3ccc(F)cc3)cc2=O)cc1	70
O=C(Oc1ccc(NS(=O)(=O)c2ccc3ccccc3c2)cc1Cl)c1ccccc1	29*
SMILES	RMI FANCM FP
NC(=S)N/N=C\c1cc(Br)c(O)c(Br)c1	57
Cc1ccc(C2CC(c3cccs3)=NN2C(=O)CSc2nc(=O)n3ccc(C)cc3n2)cc1 (stereo not drawn)	88
Cc1cc(C(=O)Nc2cc(C(F)(F)F)ccc2N2CCOCC2)nn1-c1ccccc1	54
COc1ccc2nc(-c3ccc(NC(=O)Cc4ccc(Cl)cc4)cc3)cn2n1	135
CCCOc1ccc(-c2cc(C(=O)N=Nc3c(O)[nH]c4ccccc34)[nH]n2)cc1	58
Cc1nn(CC(=O)c2cccc(S(=O)(=O)N3CCOCC3)c2)c(=O)c2c1cnn2C(C)(C)C	70
O=C(Nc1ccc2c(c1)N(C(=O)C1CC1)CC2)c1ccc(Cl)cc1Cl	72
CCOC(=O)c1sc(NC(=O)CN2C(=O)CCSc3ccccc32)c(C(=O)OCC)c1C	64
CCOc1ccccc1N=c1oc2c3c4c(cc2cc1C(=O)Nc1ccccc1OC)CCCN4CCC3	33*
COc1cccc(CSc2nc(CC(=O)Nc3ccc(OC)c(Cl)c3)cc(=O)[nH]2)c1	57
Cc1cc(NC(=O)c2ccc3ncsc3c2)n(-c2nc3ccccc3s2)n1	63
Cc1ccc(C)c(S(=O)(=O)n2cccn2)c1	63
O=C1N=C(N2CCN(c3ccccc3[N+](=O)[O-])CC2)S/C1=C/c1cccs1	18*
Cc1cc(Cl)c(Cl)cc1S(=O)(=O)Nc1ccccc1C(=O)O	63
CCCCCOc1ccc(C(=O)NN)cc1	55
CCc1c(C)c(C#N)c2nc3ccccc3n2c1N	66
O=C(Cc1cccs1)NCc1ccc2[nH]c3c(c2c1)CCCC3	-1*
O=C(NCCCn1nc(-c2ccco2)ccc1=O)c1cc(Cl)ccc1Cl	66
CC(C)c1cccc(C(C)C)c1NC(=O)c1ccncc1	71

Screening results from PubChem.
